Only some compounds are listed: those with a hit (about 5.7% of all), similar ones and a draw of the others.
KDM4E inh = inhibitors of human JMJD2E histone demethylase. B2RXH2. JMJD2E catalytic domain, FDH-coupled NADH fluorescence (FDH is formaldehyde dehydrogenase). Potency, µM (doses to about 57.1 µM), inactives show top-dose activity change, negative = inhibition, actives largely listed as inhibitors. 1.6% of 230,000 active. AID 2147; active = well fitted inhibition curve with a large enough effect, not every such curve was filed as active; inconclusive = small, poorly fitted or top-dose-only effect, or another doubt; inactive = no such curve, though single readings can be large or run the other way;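 also: potency is read from the fitted curve at half-maximal effect; 0% = wells with enzyme and -100% = buffer wells without enzyme; nearly all actives have a fitted effect of over 50% in size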
BAZ2B block = inhibitors of human BAZ2B bromodomain | AlphaScreen BAZ2B-H3K14Ac peptide displacement | Potency, µM (titrated, usually from 114 µM), without a hit: at the highest dose activity change, negative = inhibition, actives largely listed as inhibitors | AID 504333 | Q9UIF8 | 4.4% of 360,000 active; also: potency is read from the fitted curve at half-maximal effect; % is scaled to controls: 0 for no effect and ±100 for the full control effect; nearly all actives have a fitted effect of over 60% in size
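Complex of BAZ2B and biotin-H3K14Ac (50 nM apiece) forms over 30 min at RT, then faces library compounds up to 110 uM for another 30 min; AlphaScreen beads added, 20 min dark incubation, luminescence read.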
JMJD2A Tudor inh = blocks the human JMJD2A Tudor domain. 4.4% of 390,000 active. Potency, µM (highest dose often 114 µM), without a hit: at the highest dose activity change, negative = inhibition, usual class: inhibitors. AlphaScreen JMJD2A-Tudor / H3K4me3 peptide binding. O75164; also: potency is read from the fitted curve at half-maximal effect; % is scaled to controls: 0 for no effect and ±100 for the full control effect; nearly all actives have a fitted effect of over 50% in size
HP1b chromo inh = inhibitors of HP1-beta chromodomain binding to methylated histone tails | P83916 | AlphaScreen HP1-beta / biotin-H3K9me3 peptide binding | Potency, µM (top dose mostly 114 µM), for inactives: at the highest dose activity change, negative = inhibition, usual class: inhibitors | 0.56% of 390,000 active; also: potency is read from the fitted curve at half-maximal effect; nearly all actives have a fitted effect of over 70% in size
Target sequence (P83916 whole entry, looked up): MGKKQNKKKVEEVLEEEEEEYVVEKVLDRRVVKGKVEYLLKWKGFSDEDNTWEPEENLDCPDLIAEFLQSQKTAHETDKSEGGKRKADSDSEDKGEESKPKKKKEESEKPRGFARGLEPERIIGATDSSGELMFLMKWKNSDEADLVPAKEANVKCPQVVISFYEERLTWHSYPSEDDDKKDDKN
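HP1-beta protein (50 nM final) preincubated 30 min at room temperature with biotinylated H3(1-18)K9me3 peptide (50 nM) in PBS pH 7.4, 0.01% Tween-20, then compound added for 30 min. AlphaScreen streptavidin donor/nickel chelate acceptor beads (10 ug/mL final), 30 min dark, luminescence read.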
L3MBTL1 inh = inhibitors of human L3MBTL1 | Potency, µM (top dose mostly 57.1 µM), inactives show at the highest dose activity, negative = inhibition, actives largely listed as inhibitors | AlphaScreen L3MBTL1–H3K9me1 peptide binding | AID 485360 | 0.66% of 230,000 active; also: potency is read from the fitted curve at half-maximal effect; % is scaled to controls: 0 for no effect and ±100 for the full control effect; nearly all actives have a fitted effect of over 60% in size
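L3MBTL1 (50 nM) pre-complexed 30 min with biotinylated H3(1-15)K9me1 peptide (75 nM), then compounds added for 30 min at room temperature; AlphaScreen streptavidin donor/nickel chelate acceptor beads (10 ug/mL final) read after 30 min dark incubation.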
PI5P4K alpha inh = PI5P4K alpha (human) kinase inhibition. PI5P4Kalpha enzyme, ADP-Glo luminescence, 60 min; hits give low values. max response, %. 1.2% of 330,000 active. AID 652105; active = max response of -50% or lower; inconclusive = between -30% and -50%; inactive = -30% or higher; also: value at the top dose of about 77 µM; % is scaled to controls: 0 for no effect and ±100 for the full control effect
Target sequence (P48426 whole entry, looked up): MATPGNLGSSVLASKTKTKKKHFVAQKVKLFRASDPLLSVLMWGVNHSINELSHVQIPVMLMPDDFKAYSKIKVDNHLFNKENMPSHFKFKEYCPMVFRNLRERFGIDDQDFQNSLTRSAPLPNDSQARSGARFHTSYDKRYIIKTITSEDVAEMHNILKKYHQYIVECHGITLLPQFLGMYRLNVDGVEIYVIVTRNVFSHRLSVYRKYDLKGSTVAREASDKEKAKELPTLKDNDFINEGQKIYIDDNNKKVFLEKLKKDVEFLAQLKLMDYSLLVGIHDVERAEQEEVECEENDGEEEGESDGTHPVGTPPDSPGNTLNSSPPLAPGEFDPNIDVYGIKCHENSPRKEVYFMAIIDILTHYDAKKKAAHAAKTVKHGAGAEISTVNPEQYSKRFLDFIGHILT
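qHTS, 1536-well: enzyme/substrate mix, compound by pin tool, 5 microM ATP final; RT 60 min; ADP-Glo reagents 1 (45 min) then 2 (30 min); luminescence.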
Numbers without * were called inactive; ? = inconclusive; . = no result given; ! = repeats disagree; [ ] = dose if it differs, or a comment. Unless noted, calls follow the shape of the dose curve; as a rule, active = well fitted inhibition curve with a large enough effect; inconclusive = small, poorly fitted or top-dose-only effect; inactive = no such curve, though single readings can be large or run the other way.

SMILES	KDM4E inh	BAZ2B block	JMJD2A Tudor inh	HP1b chromo inh	L3MBTL1 inh	PI5P4K alpha inh
BrC(=C\c1ccccc1)/C=N/N1CCN(c2ccccn2)CC1	?	79.4µM*	-28.4%	-4.3%	-6.1%	13.1
Nc1n[nH]c(C2CCCCC2)n1	1.9%	-15.0%	-7.5%	36.8%	-5.1%	-5.6
Cc1ccc(C(=O)NCCCNCCCNC(=O)c2ccc(C)nc2)cn1	199.2%	4.1%	-4.4%	38.7%	-1.7%	0.3
CC(=O)N1CCN(C(=S)NC(=O)c2ccc(S(=O)(=O)N3CCOCC3)cc2)CC1	-5.0%	50.1µM*	50.1µM*	-26.6%	0.3%	-19.6
C#Cc1nc(Nc2cccc(Cl)c2)nc(NC2CCCC2)n1	.	.	-22.6%	.	.	.
COc1ccc(C(=O)Nc2ccc(N3CCN(C)CC3)cc2)cc1OC	.	-1.0%	-13.0%	23.6%	-1.1%	-0.6
COc1ccc(-c2nc(C)c(CCNC(=O)c3cccs3)s2)cc1	.	-5.5%	-23.2%	9.0%[57 µM]	.	.
COc1cc2c(cc1OC)CN(c1nc(CN3CCCC3)nc3sc(C)c(C)c13)CC2	-0.5%	79.4µM*	?	0.5%	0.4%	1.7
O=S(=O)(c1cccc2nsnc12)N1CCc2ccccc21	?	70.8µM*	?	-13.9%	-0.2%	.
O=C(NCCCN1CCN(c2ccc(F)cc2)CC1)c1ccc2nc(Cc3ccccc3)oc2c1	.	31.6µM*	?	-8.6%[57 µM]	.	.
O=C1c2ccccc2C(=O)c2c1cccc2N(CCO)CCO	.	50.1µM*	?	?	-17.0%	-3.4
Cc1ccc(C)n1-c1ccc(C(=O)N/N=C/c2ccncc2)cc1	-26.4%	.	79.4µM*	?	-11.9%	3.8
CC(=O)NC1=CC(=O)c2nonc2C1=O	.	.	?	-7.7%[57 µM]	.	.
CCN(CC)C(=O)[C@H]1C[C@H](CC(=O)NC(C)(C)C)C(=O)N2CCc3c([nH]c4cc(-c5ccco5)ccc34)[C@]12C	.	.	?	2.8%	-8.4%	4.1
Cc1ccc(-c2c(C(=O)N/N=C/C3CCCCC3)nnn2-c2nonc2N)cc1	.	79.4µM*	-3.0%	56.4%	.	0.0
COc1cc(C#Cc2c(-c3cncn3C)n(C)c3ccc(-c4ccc(OC)c(OC)c4)cc23)cc(OC)c1	.	?	44.7µM*	-8.7%	?	0.5
O=C(CCCCn1ccc(=O)[nH]c1=O)Nc1ccc(C(=O)O)c(O)c1	.	.	-3.4%	18.8%[57 µM]	.	-71.4*
CC(=O)c1ccc2noc(-c3ccc(C)cc3)c2c1	?	39.2%	7.1%	104.6%	53.4%	-1.9
CC1=Nc2ccccc2/C1=C/c1sc(=S)n(-c2cccc(C(=O)O)c2)c1O	-6.9%	?	?	?	-6.8%	-55.4*
COCCOC(=O)C1=C(C)NC(SCC(=O)NC(C)(C)C)=C(C#N)C1c1ccco1 (configuration not stated)	-24.8%	-4.3%	89.1µM*	27.3%	-0.7%	-1.3
COc1ccc2c(c1)CC/C(=C\C=C\c1ccccc1OC)C2=O	1.8%	8.2%	-14.9%	16.2%	-1.3%	0.3
COc1ccc(O)c(C(=O)/C=C/c2cc3ccccc3o2)c1	-11.2%	11.2µM*	28.2µM*	3.55µM*	.	7.2
COc1ccccc1CNC(=O)CCCn1nc(C)c2sc3ccccc3c2c1=O	.	-10.2%	-11.9%	22.7%	.	.
OC1CCCN(CC(O)COC(c2ccc(F)cc2)c2ccc(F)cc2)C1 (configuration not stated)	.	50.1µM*	10µM*	-12.1%	.	1.4
CCn1cnc2cc(NCc3cccs3)ccc21	?	?	-32.4%	6.7%	-11.3%	-8.1
SMILES	KDM4E inh	BAZ2B block	JMJD2A Tudor inh	HP1b chromo inh	L3MBTL1 inh	PI5P4K alpha inh
CCOC(=O)Cc1csc(NC(=O)c2ccco2)n1	-2.2%	-2.6%	79.4µM*	15.3%	-0.2%	.
O=C(N/N=C/c1cccc([N+](=O)[O-])c1O)c1cccs1	3.98µM*	22.4µM*	50.1µM*	2.8%	?	-51.2*
COc1cccc(NC(=O)C(CCSC)NC(=O)C2CCC(C)CC2)c1 (configuration not stated)	.	-2.3%	-18.1%	26.3%	.	.
O=C(CSc1nnc(-c2cccc(S(=O)(=O)N3CCCC3)c2)n1-c1ccccc1)Nc1ccc(C(=O)O)cc1	2.8%	50.1µM*	?	7.6%	.	?
Cc1c(C)n(C)c2ccc(C(=O)N3CCN(c4ccccc4)CC3)cc12	.	39.8µM*	35.5µM*	?	.	-1.0
Cc1c(C)n(Cc2ccccc2)c2ccc(C(=O)OCCCN(C)C)cc12	0.1%	-11.6%	39.8µM*	?	-20.4%	1.3
COc1ccc(C)cc1NC(=O)Cn1cc(S(=O)(=O)Cc2ccccc2Cl)c2ccccc21	.	-10.0%	-16.2%	6.1%	.	.
O=C(CN1C(=O)c2cccc3cccc1c23)NC1CCCC1	.	0.0%	-9.6%	2.1%	.	-2.2
CCOC(=O)c1c(C)n(C)c2ccc(O)c(CN3CCN(C)CC3)c12	-10.9%	.	-21.5%	-4.4%	-5.2%	.
CCOc1ccc2nc(NC(=O)CSc3nc(-c4ccccc4)c(C#N)c(=O)[nH]3)sc2c1	-7.3%	-26.8%	50.1µM*	?	.	?
O=C(NC(c1ccc(-c2ccccc2)cc1)c1cnccn1)C1CCN(Cc2cccc(C(F)(F)F)c2)CC1 (configuration not stated)	.	.	.	.	.	22.3
CC(=O)Nc1ccc(N2CC(C)(C)C2=O)cc1	0.3%	-19.6%	-14.3%	37.4%	-4.1%	-6.3
Nc1ccc2nc(CCCO)[nH]c2c1	-17.3%	50.1µM*	-9.5%	33.8%	.	-1.9
COc1ccccc1NC(=O)CSc1nc(-c2ccc(C(C)(C)C)cc2)c(C#N)c(=O)[nH]1	.	79.4µM*	-33.8%	26.1%	.	.
Cc1cccc(C(=O)NCC(=O)OCC(=O)c2ccc3ccccc3c2)c1	.	.	-16.2%[57.1 µM]	21.0%[57 µM]	.	.
CS(=O)(=O)N(CC(=O)NCCc1ccccc1)c1cc(C(F)(F)F)ccc1Cl	.	5.0%	-3.5%	40.9%	.	.
CCn1c(-c2cccc(Cl)c2)n[nH]c1=S	-24.9%	6.7%	7.08µM*	-4.1%	-8.5%	-0.5
CCc1ccccc1Nc1sc(C(=O)c2ccccc2)c(N)c1S(=O)(=O)c1ccccc1	.	-17.2%	-29.9%	16.6%	.	.
CCCCN(CC(=O)NC1CCCC1)C(=O)C(=O)Nc1ccc2c(c1)OCCO2	.	0.2%	79.4µM*	4.6%	.	2.1
COc1ccc(N/C(=C(/C(Cl)=C(Cl)Cl)[N+](=O)[O-])n2nnc3ccccc32)cc1OC	?	56.2µM*	.	.	.	.
Cc1cccc(S(=O)(=O)NC2CCN(C#N)C2)c1 (configuration not stated)	.	.	-4.1%	.	.	.
COc1ccc(CNCCCSc2ncccn2)c(OC)c1	.	-6.4%	-23.3%	11.5%	7.6%	3.7

Source: PubChem BioAssay (National Center for Advancing Translational Sciences (NCATS))
